Measured values published in PubChem BioAssay AID463190 (Sanford-Burnham Center for Chemical Genomics, 2010).
Hit rate of the full screen: of about 330,000 compounds, about 7,300 (2.2%) were called active. The sample as a whole holds a higher share of actives than the screen did. A number with no mark means an inactive call.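 How the source made its calls: active means inhibition of at least 40%; inactive means the rest.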

Experiment: growth inhibition of tim10-1 ts yeast – luminescence, uHTS, primary screen (AID 463190);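 further: mutant grown at 25 °C; 0% = DMSO wells with yeast and 100% = wells holding no yeast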
Conditions: S. cerevisiae tim10-1 ts strain growth, BacTiter-Glo, 24 h; at 20 µM; stronger effect = higher value

Point of comparison: O=C1CC(c2cccc(Cl)c2)CC(O)=C1C=Nc1ccccc1 (stereo not given), inhibition 21.6%. Against it:
- Cn1c2ccccc2n2c(=O)c(=O)n(CC(=O)c3ccc(F)cc3)nc12 — lower, -14.7%
- COc1ccc(/C=C(\C#N)C(=O)OCC(=O)N(C)C2CCS(=O)(=O)C2)cc1 (stereo not given) — lower, -4.56%
- COc1ccc(N2CCN(C(=O)/C(C#N)=C/c3ccccc3)CC2)cc1 — lower, 18.8%
- CN(NC(=O)c1ccccc1F)c1nc(C(F)(F)F)nc2ccccc12 — lower, 6.21%
- Cc1ccc(Nc2c(F)c(F)c(F)c(F)c2C(=O)O)c(C)c1 — lower, -6.12%
- Oc1[nH]c2ccc(Br)cc2c1N=Nc1nn[nH]n1 — lower, 16.7%
- NS(=O)(=O)c1ccc(N=Nc2c(O)[nH]c3ccc(Br)cc23)cc1 — lower, -13%
- c1ccc(-c2cc(-c3ccccc3)[nH]n2)cc1 — lower, 7%
- Nc1cccc(-c2cc(-c3ccccc3)nc(-c3cccc(N)c3)n2)c1 — higher, 26.4%
- CCNc1nc(NCC)nc(N(C)n2cnnc2)n1 — lower, 13.1%
- O=C1N=C2SCCN2/C1=C\c1c(Cl)cccc1Cl — lower, -18.2%
- CNC(=O)N1c2ccccc2C=Cc2ccccc21 — lower, -1.34%
- CCN(CC(=O)NCc1ccco1)S(=O)(=O)c1ccc(F)cc1 — lower, -17.2%
- O=C(COC(=O)Cc1ccc([N+](=O)[O-])cc1)NC1CCCCCC1 — lower, 13.1%
- Cc1cc(C)cc(OCC(=O)O/N=C(\N)Cc2ccc([N+](=O)[O-])cc2)c1 — lower, 19.4%
- COC(=O)C(C)NC(=O)COc1ccc2ccccc2c1 (stereo not given) — lower, 8.45%
- O=C(COC(=O)C1CCCCC1)Nc1ccc([N+](=O)[O-])cc1 — lower, 13.8%
- CCOC(=O)C1=C(C)c2ccccc2OC1C(=O)OCC (stereo not given) — lower, 9.8%
- COCCN(CCOC)c1nc(N)c2c(N)nc3c(c2c1C#N)CC(=O)N3Cc1ccc(Cl)cc1 — higher, 28.9%
- CCc1cccc(CC)c1NC(=S)Nc1ccc2cn[nH]c2c1 — lower, 18.2%
- Cc1cc2cc(CNC(=O)c3cccs3)ccc2[nH]1 — lower, -2.64%
- O=C(Nc1nnc(CCN2CCCCC2)s1)c1cccc(Cl)c1 — lower, -12.8%
- Cc1cc(/C=C2/SC(=O)N(CC(=O)N3CCCC3)C2=O)ccc1N1CCOCC1 — lower, 3.32%
- CC(OC(=O)c1ccccc1N1C(=O)C2C3CCC(C3)C2C1=O)C(=O)c1ccccc1 (stereo not given) — higher, 22.1%
- COC(=O)C1=C(C)N=C2SC(C)C(=O)N2C1/C=C/c1ccccc1 (stereo not given) — lower, 19%
- N#Cc1cccc(NC(=O)C2CCCN(C(=O)c3ccc(Cl)cc3)C2)c1 (stereo not given) — lower, 7.79%
- CCC1(C)NC(=O)N(CC(=O)N2CCN(c3cccc(Cl)c3)CC2)C1=O (stereo not given) — lower, 9.91%
- O=C(Nc1ccc2cn[nH]c2c1)c1ccc(S(=O)(=O)N2CCOCC2)cc1 — lower, -2.72%
- Cc1ccc([N+](=O)[O-])cc1S(=O)(=O)N1CCCN(C)CC1 — lower, -9.68%
- O=C(Oc1ccc([N+](=O)[O-])cc1)c1ccc(Cl)c(S(=O)(=O)N2CCCCC2)c1 — higher, 38.7%
- CCc1nccn1S(=O)(=O)c1cccc([N+](=O)[O-])c1 — lower, -8.99%
- CCc1nc(C)cn1S(=O)(=O)c1cc(OC)c(C)cc1C — lower, 14.4%
- CN(CCC1CCOCC1)Cc1cn[nH]c1-c1ccc(-c2ccccc2)cc1 — lower, 18%
- COc1ccc(C(=O)C2CCCN(C(=O)c3cc4nc(C)cc(C)n4n3)C2)cc1F (stereo not given) — higher, 26.4%
- CCOc1ccc(OCc2cccc(C(=O)N(CC)CC)c2)cc1 — the same, 21.6%
- CCOC(=O)c1cc(C(C)C)sc1NC(=O)COC(=O)c1nccnc1N — lower, 9.86%
- CC(C)CCN1CCC(C)(NC(=O)c2ccccc2)C1=O (stereo not given) — lower, 10.4%
- COc1ccc(CN2C(=O)C(C)S/C2=N/N=C/c2ccco2)cc1 (stereo not given) — lower, 19.3%
- Cc1nn(Cc2ccccc2)c2c1C(c1ccccc1)C(C#N)=C(N)O2 (stereo not given) — higher, 30.9%
- Cc1nn(-c2ccccc2)c2c1C(c1ccc(F)cc1)C(C#N)=C(N)O2 (stereo not given) — higher, 24%
- COc1ccc(CCOC(=O)CNC(=O)c2ccc(Cl)cc2Cl)cc1 — lower, 18.1%
- O=C(O)c1cccnc1Sc1ncnc2sc3c(c12)CCC3 — lower, -4.59%
- Brc1ccc2nc(N3CCCC3)sc2c1 — higher, 22.5%
- Cc1nc(N2CCCCC2)sc1C=O — lower, -8.24%
- CC(C)N(C(=O)CN1CCN(S(=O)(=O)c2ccc(Br)s2)CC1)C(C)C — lower, 16.4%
- O=C(COC(=O)C1CC2C=CC1C2)Nc1ccccc1 (stereo not given) — lower, 13.3%
- CCOc1ccc(-c2cc(C(=O)N/N=C/c3ccc(O)cc3)c3ccccc3n2)cc1 — lower, 6.2%
- O=C(O)c1cc([N+](=O)[O-])c(Nc2cccc3ccccc23)c([N+](=O)[O-])c1 — lower, 7.28%
- CCOC(=O)c1nnn(-c2nonc2OC)c1-c1ccccc1 — lower, 15.2%
- CCOC(=O)c1c(-c2cccc(N)c2)cn2ccccc12 — lower, 10.5%
- Cc1ccnc(NC(=O)Cn2ccc([N+](=O)[O-])n2)c1 — lower, 14.6%
- COc1cccc(/C=C/C(=O)OCC(=O)N2CCN(c3ccccc3)CC2)c1 — lower, 17.4%
- Cn1c(-c2ccco2)nc2cc3ccccc3cc21 — higher, 33.2%
- Cc1cc(NCc2ccco2)n2c(nc3ccccc32)c1C#N — lower, 7.48%
- CCO[C@H]1OC(C(=O)O)=C[C@@H](C2CCCCC2)[C@@H]1CCCO — lower, -21.3%
- CCCOc1ccc(Cc2c(Cl)nc(SC)nc2NC)cc1 — higher, 35.5%
- COc1ccc(C(=O)Nc2sc(C)c(C)c2CN2CCOCC2)cc1 — higher, 34.2%
- CCc1cc(C(=O)c2ccc(OC)cc2)c(NC(=O)CN2CCN(C)CC2)s1 — lower, 17.7%
- C/C(Cn1nnc2ccccc21)=N\OC(=O)c1cc(F)c(F)cc1Cl — higher, 37.4%
- Cc1n[nH]c(=O)c2c(NC(=O)COC(=O)c3ncc(Cl)c(Cl)c3Cl)oc(C)c12 — lower, 10.5%
- CC(C(=O)O)n1cnc2sc3c(c2c1=O)CCCC3 (stereo not given) — lower, 2.4%
- COc1cc(Cl)ccc1OCc1cc(C(=O)N(C)CCc2c(C)n[nH]c2C)no1 — lower, 7.82%
- Cc1ccc(C(=O)CSc2ccccc2C(=O)O)cc1 — lower, -0.398%
- Cc1ccc(CSCC(N)C(=O)O)cc1 (stereo not given) — lower, 13.8%
- CCC(C(=O)OCC(=O)Nc1c(Cl)cc(Cl)cc1Cl)c1ccccc1 (stereo not given) — higher, 39.5%
- CCOC(=O)c1c(CN(C)C)n(-c2ccccc2)c2cc(Br)c(O)cc12 — lower, 10.1%
- CCOC(=O)c1nnn(-c2nonc2-n2cccc2)c1CN1CCOCC1 — higher, 23.2%
- CC1CCCCN1CC(=O)NCc1ccc2c(c1)OCO2 (stereo not given) — lower, 4.67%
- CCN(CC)c1ccc(C2C3CCCCC3(O)CCN2CC(=O)Nc2ccccc2)cc1 (stereo not given) — lower, -17.2%
- COc1ccc(N2CCN(C(=O)COC(=O)c3cccc(S(=O)(=O)Nc4ccccc4OC)c3)CC2)cc1 — lower, 19.1%
- O=C1NC[C@@H](c2ccccc2)OC(=O)[C@H](Cc2ccc(F)cc2)CC/C=C/C[C@H]1CC(=O)N(CCO)Cc1ccccc1 — lower, 3%
- S=c1nc(C23CC4CC(CC(C4)C2)C3)nc2sccn12 — lower, -12.4%
- CCOc1ccc(NC(=O)COc2ccc(C(=O)N3CCC(C(N)=O)CC3)cc2OC)cc1 — lower, 3.08%
- Cc1cccc(C(=O)N2CCc3c([nH]c4ccccc34)C2CC(C)C)n1 (stereo not given) — lower, 10.6%
- O=C(c1cn2ccccc2n1)N1CCc2c([nH]c3ccccc23)C1c1ccccn1 (stereo not given) — higher, 22.4%

In the case of COc1ccc(/C=C(\C#N)C(=O)ONC2=NCCCCC2)cc1, the inhibition is reported as 48.2% (active).
For Cc1cccc(N=Nc2c(O)[nH]c3ccc(F)cc23)c1, the inhibition was 43.6% (active).
In the case of Nc1nc(-c2ccccc2)cc(-c2ccccc2)n1, the inhibition is reported as 41.6% (active).
With N/C(Cc1ccc([N+](=O)[O-])cc1)=N\OC(=O)COc1ccc2ccccc2c1 the inhibition was 68.6% (active).
In the case of N/C(Cc1ccc([N+](=O)[O-])cc1)=N\OC(=O)C1CCCCC1, the inhibition is reported as 61.6% (active).
With CCc1cccc(CC)c1NC(=S)NCc1ccc2[nH]c(C)cc2c1 the inhibition was 48.6% (active).
With CCOC(=O)c1ccccc1N1C(=O)C2Sc3[nH]c(=O)sc3C(/C=C/c3ccccc3)C2C1=O (stereo not given) the inhibition was 40.6% (active).
In the case of CC(C)c1nccn1S(=O)(=O)c1cc([N+](=O)[O-])ccc1Cl, the inhibition is reported as 43.6% (active).
In the case of CCc1nc(C)cn1S(=O)(=O)c1cc([N+](=O)[O-])ccc1Cl, the inhibition is reported as 53.6% (active).
In the case of CC(C)c1cc(C(N)=O)c(NC(=O)c2cccc(COc3ccc(Br)cc3)c2)s1, the inhibition is reported as 40.9% (active).
With COc1ccccc1C1C(C#N)=C(N)Oc2c1c(-c1ccccc1)nn2-c1ccccc1 (stereo not given) the inhibition was 40.7% (active).
With c1c2c(cc3sc(N4CCCCC4)nc13)OCCO2 the inhibition was 43.1% (active).
In the case of CCOC(=O)c1c(N)nn(C(=O)c2ccccc2)c1-c1ccccc1, the inhibition is reported as 41.5% (active).
With CN1c2ccccc2-c2nc3ccccc3n2C1c1ccco1 (stereo not given) the inhibition was 42.1% (active).
With CCc1cc(C(N)=O)c(NC(=O)c2ccc(OC)cc2)s1 the inhibition was 45.5% (active).
For Cc1ccc(SC(CC(=O)c2ccc(C(C)(C)C)cc2)C(=O)O)cc1 (stereo not given), the inhibition was 40.7% (active).
With CCOC(=O)c1c(CN2CCOCC2)n(-c2ccccc2)c2ccc(O)cc12 the inhibition was 45% (active).
In the case of Cc1ccc(NC(=O)CN2CCC3(O)CCCCC3C2c2ccc3c(c2)OCO3)c(C)c1 (stereo not given), the inhibition is reported as 45.2% (active).
With Cc1cccc(C2c3[nH]c4ccccc4c3CCN2C(=O)c2cc(-c3cccn3C)n[nH]2)n1 (stereo not given) the inhibition was 44% (active).
